From PubChem BioAssay (NCATS)
Records with an inconclusive call do not appear. Where a call stands in place of a potency, no number is given. A number with no mark means an inactive call. Calls of active or inactive are those of the source. The call rests on the fitted dose curve; in most records, active means well fitted activation curve with a large enough effect; inconclusive means small, poorly fitted or top-dose-only effect; inactive means flat fitted curve, though single readings scatter.

Experiment: Primary redox qHTS assay for identification of artifact compounds. (AID 1845223)
How it was run: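 Amplex Red (25 uM) and HRP (250 mU/mL) in HBSS, with compounds for 15 min, then 250 uM DTT for 30 min, room temperature, dark. Fluorescence 525/598 nm read; normalized to DMSO and 10 uM DA3003; Hill fit.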

| SMILES | Potency | redox activity (% of DA3003) |
| --- | --- | --- |
| CC1(C)C(=O)N2c3ccccc3[C@]3(CC(n4cnc5ccccc5c4=O)C(=O)O3)[C@H]2N1O (stereo not given in full) | inactive |  |
| O=c1ccn([C@@H]2O[C@H](CO)[C@@H](O)[C@H]2O)c(=O)[nH]1 | inactive |  |
| CC1CCC2(C(=O)OC3OC(COC4OC(CO)C(O)C(O)C4O)C(O)C(O)C3O)CCC3(C)C(=CCC4C5(C)CCC(O)C(C)(C(=O)O)C5CCC43C)C2C1(C)O (stereo not given) |  | 2.59% [at 11.5 µM] |
| CCOC(=O)c1ccc(N(C)c2csc(-c3ccccc3)n2)cc1 | inactive |  |
| O=C(c1ccccn1)c1cnn2c(-c3ccncc3)ccnc12 | inactive |  |
| CC1CCC2C(C)(C)C(O)CCC2(C)C12Cc1c(O)cc3c(c1O2)CN=C3N (stereo not given) | inactive |  |
| CC1=C2CC3OC3(C)CCC3OC3(C)CC2OC1=O (stereo not given) | inactive |  |
| Cc1cc(N2CCCCC2)nc2ccccc12 | inactive |  |
| C/C(=C/CO)CC[C@@H]1[C@@]2(C)CCC[C@](C)(C(=O)O)C2CC[C@@]1(C)O (stereo not given in full) | inactive |  |
| OCCc1ccc(O[C@@H]2O[C@H](CO)[C@@H](O)[C@H](O)[C@H]2O)c(O)c1 | inactive |  |
| COc1ccc2c(c1)OC[C@]1(O)c3cc4c(cc3O[C@H]21)OCO4 | inactive |  |
| CC1CCC2C(C)(C)C(O)CCC2(C)C12Cc1c(O)cc3c(c1O2)C(N)=NC3 (stereo not given) | inactive |  |
| C=C1CC23CCC4[C@@](C)(CCC[C@@]4(C)C(=O)O)C2CCC1C3 (stereo not given in full) | inactive |  |
| CC1NC(=O)C(Cc2c[nH]c3ccccc23)NC1=O (stereo not given) | inactive |  |
| CNC(=O)[C@H]1O[C@@H](n2cnc3c(NCc4ccc(N)c(I)c4)ncnc32)[C@H](O)[C@@H]1O |  | 1.11% [at 11.5 µM] |
| C=C1CC[C@H]2[C@@](C)(CCC[C@@]2(C)C(=O)O)[C@@H]1CCC(C)CCO (stereo not given in full) | inactive |  |
| C=C1[C@@H]2CC[C@@]3(C)[C@H](c4ccoc4)OC(=O)C[C@]13O[C@H]1CC(=O)C(C)(C)[C@H](CC(=O)OC)[C@]12C | inactive |  |
| COc1ccc([C@H]2Cc3cccc(O)c3C(=O)O2)cc1 | inactive |  |
| OC[C@H]1O[C@@H](Oc2ccc3c(c2)OC[C@H]2c4cc5c(cc4O[C@@H]32)OCO5)[C@H](O)[C@@H](O)[C@@H]1O | inactive |  |
| CCNC(=O)CCC/C=C\C[C@@H]1[C@@H](/C=C/C(O)CCc2ccccc2)[C@@H](O)C[C@@H]1O (stereo not given in full) | inactive |  |
| Cc1onc(-c2ccccc2)c1C(=O)N[C@@H]1C(=O)N2[C@@H]1SC(C)(C)[C@@H]2C(=O)O | inactive |  |
| COc1c(OC2OC(CO)C(O)C(O)C2O)ccc(O)c1C(=O)OCc1ccccc1O[C@@H]1O[C@H](CO)[C@@H](O)[C@H](O)[C@H]1O (stereo not given in full) | inactive |  |

| SMILES | Potency | redox activity (% of DA3003) |
| --- | --- | --- |
| c1ccc(C(OC2CCN(CCCc3nn[nH]n3)CC2)c2ccccc2)cc1 | inactive |  |
| Nc1nc(CC(=O)Nc2ccc(CCNCC(O)c3ccccc3)cc2)cs1 (stereo not given) | inactive |  |
| COc1ccc(C[C@H](N)C(=O)N[C@H]2[C@@H](O)[C@H](n3cnc4c(N(C)C)ncnc43)O[C@@H]2CO)cc1 | inactive |  |
| CC12CC34C=CC(=O)C(C)(CCC(=O)O)C3C(CC1C4)O2 (stereo not given) | inactive |  |
| C=C1C2(CCC(=O)OC2(C)C)CC(OC(=O)/C(C)=C/C)C2(C)C13OC14C(=O)OC(C)(C(=O)C12C(=O)OC4C)C3OC(C)=O (stereo not given) | inactive |  |
| C=CC(C)(CC/C=C(\C)CC/C=C(\C)CC(O)/C=C(\C)C(=O)O)O[C@@H]1O[C@H](CO)[C@@H](O)[C@H](O)[C@H]1O[C@@H]1O[C@H](CO)[C@@H](O)[C@H](O)[C@H]1O (stereo not given in full) | inactive |  |
| C=C[C@H]1[C@H](O[C@@H]2O[C@H](CO)[C@@H](O)[C@H](O)[C@H]2O)OC=C2C(=O)OCC[C@]21O | inactive |  |
| C=C1CC[C@H]2[C@@](C)(CCC(O)[C@@]2(C)CO)[C@@H]1C/C=C(/C(=O)O)C(O)CO (stereo not given in full) | inactive |  |
| CCn1cc(C2=NOC(C(=O)Nc3c(C)n(C)n(-c4ccccc4)c3=O)C2)c(C)n1 (stereo not given) | inactive |  |
| C[C@H]1[C@H](C)CC[C@]2(C(=O)O[C@@H]3O[C@H](CO)[C@@H](O)[C@H](O)[C@H]3O)CC[C@]3(C(=O)O)C(=CCC4[C@@]5(C)CC[C@H](O[C@@H]6O[C@H](CO)[C@@H](O)[C@H](O)[C@H]6O)C(C)(C)C5CC[C@]43C)[C@H]12 (stereo not given in full) |  | 2.24% [at 11.5 µM] |
| CC(C)(O)C1=CCC23COC(C2)C(O)(C(=O)O)CCC13 (stereo not given) | inactive |  |
| Cc1cc(Nc2ncc(Cl)c(Nc3ccccc3S(=O)(=O)C(C)C)n2)c(OC(C)C)cc1C1CCNCC1 | inactive |  |
| COc1cc(/C=C/c2cc(O)cc(O[C@@H]3O[C@H](CO)[C@@H](O)[C@H](O)[C@H]3O)c2)ccc1O | inactive |  |
| C=CC(C)(O)CC/C=C(\C)C(=O)OC1CC2(C(=O)O)CCC3(C)C(=CCC4C5(C)CCC(OC6OC(COC7OCC(O)C(O)C7O)C(O)C(OC7OCC(O)C(O)C7O)C6OC6OC(CO)C(O)C(O)C6OC6OCC(O)C(O)C6O)C(C)(C)C5CCC43C)C2CC1(C)C (stereo not given) |  | 11.8% [at 11.5 µM] |
| C=C[C@H]1[C@H](O[C@@H]2O[C@H](CO)[C@@H](O)[C@H](O)[C@H]2O)OC=C(C(=O)OC)[C@H]1C[C@@H]1N[C@H](C(=O)O)Cc2c1[nH]c1ccccc21 | inactive |  |
| COC12CC3C(C(C)C1=CC(=O)O2)C(O)C(OC(C)=O)C1C(C)(C)C(OC(C)=O)CCC31C (stereo not given) | inactive |  |
| COc1cc(C2Oc3c(OC)cc(CCCO[C@@H]4O[C@H](CO)[C@@H](O)[C@H](O)[C@H]4O)cc3C2CO)ccc1O (stereo not given in full) | inactive |  |
| CC(/C=C/C1(O)C2(C)COC1(C)CC(=O)C2)O[C@@H]1O[C@H](CO)[C@@H](O)[C@H](O)[C@H]1O (stereo not given in full) | inactive |  |
| COC(=O)C1=CO[C@@H](O[C@@H]2O[C@H](CO)[C@@H](O)[C@H](O)[C@H]2O)[C@@H]2[C@@H](C)[C@@H](O)C[C@H]12 | inactive |  |
| CN1C(=O)c2ccccc2NC(=O)[C@]12O[C@@H]2c1cccc(O)c1 | inactive |  |
| COC(=O)c1cc(CN2CCN(C(=N)N)CC2)cc(C(=O)N2CCN(C(=O)c3ccc(C(=N)N)cc3)CC2)c1 | inactive |  |
| CC(C)CC(=O)O[C@@H]1OC=C(CO[C@@H]2O[C@H](CO[C@@H]3O[C@H](CO)[C@@H](O)[C@H](O)[C@H]3O)[C@@H](O)[C@H](O)[C@H]2O)[C@H]2C[C@H](O)[C@@H](CO)[C@@H]12 | inactive |  |

| SMILES | Potency | redox activity (% of DA3003) |
| --- | --- | --- |
| CC1(O)CCC2C(C(=O)O)=COC(OC3OC(CO)C(O)C(O)C3OC(=O)/C=C/c3ccc(O)cc3)C21 (stereo not given) | inactive |  |
| COC(=O)C1=CO[C@@H](O[C@@H]2O[C@H](CO)[C@@H](O)[C@H](O)[C@H]2O)[C@@H]2[C@@H](C(=O)OC)[C@@H](O)C(O)[C@H]12 (stereo not given in full) | inactive |  |
| Cc1nn(C)c(COc2ccc(N3CCN(S(=O)(=O)N(C)C)CC3)cc2)c1-c1cccc2c(CCCOc3cccc4ccccc34)c(C(=O)O)n(CCN3CCOCC3)c12 | inactive |  |
| CC1=C(C)C(=O)OC(C(C)C2C(O)CC3C4C5OC5C5(O)CC(OC6OC(CO)C(O)C(O)C6O)CC(O)C5(C)C4CCC32C)C1 (stereo not given) | inactive |  |
| NCc1ccc(OCCCc2sc(-c3ccc4c(c3)/C(=N/Nc3nc5ccccc5s3)CCC4)nc2C(=O)O)cc1 | inactive |  |
| CC(=O)OC[C@]12[C@H](OC(C)=O)C(=O)[C@@H]3[C@@H](OC(C)=O)[C@@]14O[C@@]3(C)COC(=O)c1cccnc1[C@@H](C)[C@H](C)C(=O)O[C@@H]([C@H](OC(C)=O)[C@@H]2OC(C)=O)[C@]4(C)O | inactive |  |
| CC(=O)C1CCC2(C)C3=C(CCC12C)C1(C)CCC(=O)C(C)(C)C1CC3 (stereo not given) | inactive |  |
| CC(=O)Oc1cc2c(s1)CCN([C@H](C(=O)C1CC1)c1ccccc1F)C2 | inactive |  |
| CCC[C@@H]1C[C@@H](C(=O)N[C@@H]([C@H]2O[C@H](SC)[C@H](OP(=O)(O)O)[C@@H](O)[C@H]2O)[C@H](C)Cl)N(C)C1 | inactive |  |
| O=C(COc1ccc(Cl)cc1)NC1CCC(NC(=O)COc2ccc(Cl)cc2)CC1 (stereo not given) | inactive |  |
| C[C@@H]1O[C@@H](O[C@@H]2[C@@H](O)[C@H](O[C@@H]3[C@@H](O)[C@@H](O)[C@H](O[C@H]4[C@H](OC(=O)[C@]56CCC(C)(C)C[C@H]5C5=CCC7[C@@]8(C)C[C@H](O)[C@H](O[C@@H]9O[C@@H](C)[C@H](O)[C@@H](O)[C@H]9O)[C@@](C)(CO)C8CC[C@@]7(C)[C@]5(C)C[C@H]6O)O[C@H](C)[C@H](O)[C@@H]4O)O[C@H]3C)OC[C@H]2O)[C@H](O)[C@H](O)[C@H]1O (stereo not given in full) |  | 10.9% [at 11.5 µM] |
| CN(NC(=O)CC(=O)NN(C)C(=S)c1ccccc1)C(=S)c1ccccc1 | inactive |  |
| COC1CC(=O)CCC(C)OC(=O)CC1O (stereo not given) | inactive |  |
| O=C(/C=C/c1ccc(O)cc1)OC[C@H]1O[C@@H](OC(=O)/C=C/c2ccccc2)[C@H](O)[C@@H](O)[C@@H]1O | inactive |  |
| COc1cccc(-n2nc(C(=O)O)cc2-c2ccc(C3CCCCC3)c(Cl)c2)c1 | inactive |  |
| C[C@@H]1O[C@@H](OC[C@H]2O[C@@H](OCC3CCC4CC3C4(C)C)[C@H](O)[C@@H](O)[C@@H]2O)[C@H](O)[C@H](O)[C@H]1O (stereo not given in full) | inactive |  |
| N[C@H]1C[C@H]1c1ccc(-c2cccc(O)c2)cc1 | inactive |  |
| O=C(O)[C@H]1CCCC[C@H]1C(=O)N1CCc2ccccc2[C@H]1CN1C(=O)c2ccccc2C1=O | inactive |  |
| OC[C@H]1O[C@@H](n2cnc3c(NCc4ccc(O)cc4)ncnc32)[C@H](O)[C@@H]1O | inactive |  |
| COc1cc(/C=C/C(=O)O[C@H]2[C@H](OC(=O)/C=C/c3cc(OC)c(O)c(OC)c3)O[C@H](CO[C@@H]3O[C@H](CO)[C@@H](O)[C@H](O)[C@H]3O)[C@@H](O)[C@@H]2O)ccc1O | inactive |  |
| CC[C@H]1OC(=O)[C@H](C)[C@@H](O[C@H]2C[C@@](C)(OC)[C@@H](O)[C@H](C)O2)[C@H](C)[C@@H](O[C@@H]2O[C@H](C)C[C@H](N(C)C)[C@H]2O)[C@@](C)(O)C[C@@H](C)[C@@H]2N[C@@H](COCCOC)OC([C@H]2C)[C@]1(C)O | inactive |  |
